{
  "source": "PubChem BioAssay (NCATS)",
  "note": "Inconclusive results are not listed. Entries that show only a call come without a potency. The source made the active and inactive calls. The call rests on the fitted dose curve; tested in HEK293 reporter line.",
  "data": [
    {"assay": "qHTS for Inhibitors of the Functional Ribonucleoprotein Complex (vRNP) of Lassa (LASV) Arenavirus: LASV Primary Screen - GLuc reporter signal (AID 1347082); further: nearly all actives have a fitted effect of over 60% in size", "conditions": "LASV minigenome vRNP, Gaussia luciferase reporter; series mostly up to 57.5 µM", "values": [
      {"compound": "NC(CO)(CO)CO", "Potency": "inactive"},
      {"compound": "CC(=O)OCC(=O)[C@@]1(OC(C)=O)[C@@H](C)C[C@H]2[C@@H]3C[C@H](F)C4=CC(=O)C=C[C@]4(C)[C@@]3(F)[C@@H](O)C[C@@]21C", "Potency": "inactive"},
      {"compound": "Cc1nc2c([nH]1)c(=O)n(C)c(=O)n2Cc1ccco1", "Potency": "inactive"},
      {"compound": "CC(=O)Nc1c(I)c(NC(C)=O)c(I)c(C(=O)O)c1I", "Potency": "inactive"},
      {"compound": "CCOC(=O)[C@H](CCc1ccccc1)N[C@@H](C)C(=O)N1CCC[C@H]1C(=O)O", "Potency": "inactive"},
      {"compound": "Cc1cc(=O)[nH]c(=S)[nH]1", "Potency": "inactive"},
      {"compound": "CN1C(C)(C)CCCC1(C)C", "Potency": "inactive"},
      {"compound": "Cc1cc(=O)c2c(O)c3c(O)cc(=O)c4c3c3c(cc(O)c1c23)C(C)(C)C=4O", "Potency": "inactive"},
      {"compound": "CNC(=O)c1c(I)c(NC(C)=O)c(I)c(C(=O)O)c1I", "Potency": "inactive"},
      {"compound": "CC(=O)N(CC(O)CO)c1c(I)c(C(=O)NCC(O)CO)c(I)c(C(=O)NCC(O)CO)c1I", "note": "(stereo unspecified)", "Potency": "inactive"},
      {"compound": "CO[C@@]1(NC(=O)Cc2cccs2)C(=O)N2C(C(=O)O)=C(COC(N)=O)CS[C@@H]21", "Potency": "inactive"},
      {"compound": "COc1ccc(C(=O)N2CCN(CC(=O)N3CCOCC3)CC2)cc1", "Potency": "inactive"},
      {"compound": "O=C(/C=C/c1ccccc1)OCc1ccccc1", "Potency": "inactive"},
      {"compound": "O=C1c2c(O)cccc2Cc2cccc(O)c21", "Potency": "inactive"},
      {"compound": "NC(N)=Nc1nc(CSCC/C(N)=N/S(N)(=O)=O)cs1", "Potency": "inactive"},
      {"compound": "CCNC(=O)/C=C/c1cccc(Br)c1", "Potency": "inactive"},
      {"compound": "CC(=O)OC(C)OC(=O)C(C)c1ccc(-c2ccccc2)c(F)c1", "note": "(stereo unspecified)", "Potency": "inactive"},
      {"compound": "Nc1ncnc2c1ncn2[C@@H]1O[C@H](COP(=O)(O)O)[C@@H](O)[C@H]1O", "Potency": "inactive"},
      {"compound": "CC(C(=O)O)c1ccc(/C=C2\\CCCCC2=O)cc1", "note": "(stereo unspecified)", "Potency": "inactive"},
      {"compound": "CC1(C)S[C@@H]2[C@H](NC(=O)C(c3ccccc3)S(=O)(=O)O)C(=O)N2[C@H]1C(=O)O", "note": "(stereo partly specified)", "Potency": "inactive"},
      {"compound": "CN1CCN(CC(=O)N2c3ccccc3C(=O)Nc3cccnc32)CC1", "Potency": "inactive"},
      {"compound": "CCOc1ccccc1OCC1CNCCO1", "note": "(stereo unspecified)", "Potency": "inactive"},
      {"compound": "CC(=O)c1ccc(S(=O)(=O)NC(=O)NC2CCCCC2)cc1", "Potency": "inactive"},
      {"compound": "CCCCCCCCCCCCSCCOCCO", "Potency": "inactive"},
      {"compound": "Cc1c(I)c(=O)n(-c2ccccc2)n1C", "Potency": "inactive"},
      {"compound": "CCOC(=O)Oc1ccc(CCNC(=O)[C@H](CCSC)NC(C)=O)cc1OC(=O)OCC", "Potency": "inactive"},
      {"compound": "CN=C(NC#N)Nc1ccc(C2=NNC(=O)CC2C)cc1", "note": "(stereo unspecified)", "Potency": "inactive"},
      {"compound": "O=C(O)CCCC[C@@H]1SC[C@@H]2NC(=O)N[C@@H]21", "Potency": "inactive"},
      {"compound": "CN[C@@H](C)Cc1ccccc1", "Potency": "inactive"},
      {"compound": "COc1cccc(OC)c1C(=O)N[C@@H]1C(=O)N2[C@@H]1SC(C)(C)[C@@H]2C(=O)O", "Potency": "inactive"},
      {"compound": "NS(=O)(=O)c1cc2c(cc1Cl)NC(CC1CCCC1)NS2(=O)=O", "note": "(stereo unspecified)", "Potency": "inactive"},
      {"compound": "CC1c2ccccc2CN1NC(=O)c1ccc(Cl)c(S(N)(=O)=O)c1", "note": "(stereo unspecified)", "Potency": "inactive"},
      {"compound": "COC(=O)c1ccc(NC(C)=O)cc1OC", "Potency": "inactive"},
      {"compound": "CC(C)(Oc1ccc(C2CC2(Cl)Cl)cc1)C(=O)O", "note": "(stereo unspecified)", "Potency": "inactive"},
      {"compound": "CCCCNC(=O)NS(=O)(=O)c1ccc(N)cc1", "Potency": "inactive"},
      {"compound": "CC(C)(C)CC(C)(C)c1ccc(O)c(-n2nc3ccccc3n2)c1", "Potency": "inactive"},
      {"compound": "CC(=O)N(CC(O)CO)c1c(I)c(C(=O)NCCO)c(I)c(C(=O)NCC(O)CO)c1I", "note": "(stereo unspecified)", "Potency": "inactive"},
      {"compound": "O=C(O)c1ccc(S(=O)(=O)N(Cl)Cl)cc1", "Potency": "inactive"}
    ]},
    {"assay": "qHTS for Inhibitors of the Functional Ribonucleoprotein Complex (vRNP) of Lassa (LASV) Arenavirus: Viability assay - alamar blue signal for LASV Primary Screen (AID 1347083); further: nearly all actives have a fitted effect of over 80% in size", "conditions": "cell viability, alamar blue fluorescence (LASV minigenome counter-screen); series mostly up to 57.5 µM", "values": [
      {"compound": "NC(CO)(CO)CO", "Potency": "inactive"},
      {"compound": "CC(=O)OCC(=O)[C@@]1(OC(C)=O)[C@@H](C)C[C@H]2[C@@H]3C[C@H](F)C4=CC(=O)C=C[C@]4(C)[C@@]3(F)[C@@H](O)C[C@@]21C", "Potency": "inactive"},
      {"compound": "Cc1nc2c([nH]1)c(=O)n(C)c(=O)n2Cc1ccco1", "Potency": "inactive"},
      {"compound": "CC(=O)Nc1c(I)c(NC(C)=O)c(I)c(C(=O)O)c1I", "Potency": "inactive"},
      {"compound": "CCOC(=O)[C@H](CCc1ccccc1)N[C@@H](C)C(=O)N1CCC[C@H]1C(=O)O", "Potency": "inactive"},
      {"compound": "Cc1cc(=O)[nH]c(=S)[nH]1", "Potency": "inactive"},
      {"compound": "CN1C(C)(C)CCCC1(C)C", "Potency": "inactive"},
      {"compound": "Cc1cc(=O)c2c(O)c3c(O)cc(=O)c4c3c3c(cc(O)c1c23)C(C)(C)C=4O", "Potency": "inactive"},
      {"compound": "CNC(=O)c1c(I)c(NC(C)=O)c(I)c(C(=O)O)c1I", "Potency": "inactive"},
      {"compound": "CC(=O)N(CC(O)CO)c1c(I)c(C(=O)NCC(O)CO)c(I)c(C(=O)NCC(O)CO)c1I", "note": "(stereo unspecified)", "Potency": "inactive"},
      {"compound": "CO[C@@]1(NC(=O)Cc2cccs2)C(=O)N2C(C(=O)O)=C(COC(N)=O)CS[C@@H]21", "Potency": "inactive"},
      {"compound": "COc1ccc(C(=O)N2CCN(CC(=O)N3CCOCC3)CC2)cc1", "Potency": "inactive"},
      {"compound": "O=C(/C=C/c1ccccc1)OCc1ccccc1", "Potency": "inactive"},
      {"compound": "O=C1c2c(O)cccc2Cc2cccc(O)c21", "Potency": "inactive"},
      {"compound": "NC(N)=Nc1nc(CSCC/C(N)=N/S(N)(=O)=O)cs1", "Potency": "inactive"},
      {"compound": "CCNC(=O)/C=C/c1cccc(Br)c1", "Potency": "inactive"},
      {"compound": "CC(=O)OC(C)OC(=O)C(C)c1ccc(-c2ccccc2)c(F)c1", "note": "(stereo unspecified)", "Potency": "inactive"},
      {"compound": "Nc1ncnc2c1ncn2[C@@H]1O[C@H](COP(=O)(O)O)[C@@H](O)[C@H]1O", "Potency": "inactive"},
      {"compound": "CC(C(=O)O)c1ccc(/C=C2\\CCCCC2=O)cc1", "note": "(stereo unspecified)", "Potency": "inactive"},
      {"compound": "CC1(C)S[C@@H]2[C@H](NC(=O)C(c3ccccc3)S(=O)(=O)O)C(=O)N2[C@H]1C(=O)O", "note": "(stereo partly specified)", "Potency": "inactive"},
      {"compound": "CN1CCN(CC(=O)N2c3ccccc3C(=O)Nc3cccnc32)CC1", "Potency": "inactive"},
      {"compound": "CCOc1ccccc1OCC1CNCCO1", "note": "(stereo unspecified)", "Potency": "inactive"},
      {"compound": "CC(=O)c1ccc(S(=O)(=O)NC(=O)NC2CCCCC2)cc1", "Potency": "inactive"},
      {"compound": "CCCCCCCCCCCCSCCOCCO", "Potency": "inactive"},
      {"compound": "Cc1c(I)c(=O)n(-c2ccccc2)n1C", "Potency": "inactive"},
      {"compound": "CCOC(=O)Oc1ccc(CCNC(=O)[C@H](CCSC)NC(C)=O)cc1OC(=O)OCC", "Potency": "inactive"},
      {"compound": "CN=C(NC#N)Nc1ccc(C2=NNC(=O)CC2C)cc1", "note": "(stereo unspecified)", "Potency": "inactive"},
      {"compound": "O=C(O)CCCC[C@@H]1SC[C@@H]2NC(=O)N[C@@H]21", "Potency": "inactive"},
      {"compound": "CN[C@@H](C)Cc1ccccc1", "Potency": "inactive"},
      {"compound": "COc1cccc(OC)c1C(=O)N[C@@H]1C(=O)N2[C@@H]1SC(C)(C)[C@@H]2C(=O)O", "Potency": "inactive"},
      {"compound": "NS(=O)(=O)c1cc2c(cc1Cl)NC(CC1CCCC1)NS2(=O)=O", "note": "(stereo unspecified)", "Potency": "inactive"},
      {"compound": "CC1c2ccccc2CN1NC(=O)c1ccc(Cl)c(S(N)(=O)=O)c1", "note": "(stereo unspecified)", "Potency": "inactive"},
      {"compound": "COC(=O)c1ccc(NC(C)=O)cc1OC", "Potency": "inactive"},
      {"compound": "CC(C)(Oc1ccc(C2CC2(Cl)Cl)cc1)C(=O)O", "note": "(stereo unspecified)", "Potency": "inactive"},
      {"compound": "CCCCNC(=O)NS(=O)(=O)c1ccc(N)cc1", "Potency": "inactive"},
      {"compound": "CC(C)(C)CC(C)(C)c1ccc(O)c(-n2nc3ccccc3n2)c1", "Potency": "inactive"},
      {"compound": "CC(=O)N(CC(O)CO)c1c(I)c(C(=O)NCCO)c(I)c(C(=O)NCC(O)CO)c1I", "note": "(stereo unspecified)", "Potency": "inactive"},
      {"compound": "O=C(O)c1ccc(S(=O)(=O)N(Cl)Cl)cc1", "Potency": "inactive"}
    ]}
  ]
}
